Measured values published in PubChem BioAssay (NCI).
The panel holds about 83,000 compounds, 20% with a hit somewhere; the sample as a whole holds those more often.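 Values shown are percent growth following 48 h exposure of cells in 96-well plates to a single concentration of compound; below 10 was considered active.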 Calls of active or inactive are those of the source.

Key:
Experiment in all cases: NCI-60 one-dose screen, 48 h (100 = growth as untreated, 0 = no growth, -100 = all killed)
Details in all cases: 10 µM
[1] = system: RPMI-8226 leukemia
[2] = system: OVCAR-8 ovarian
[3] = system: OVCAR-5 ovarian
[4] = system: OVCAR-4 ovarian
[5] = system: SK-OV-3 ovarian
[6] = system: IGROV1 ovarian
[7] = system: OVCAR-3 ovarian
[8] = system: HS 578T breast
[9] = system: NCI/ADR-RES ovarian
[10] = system: T-47D breast
[11] = system: BT-549 breast
[12] = system: MDA-MB-435 melanoma
[13] = system: SW-620 colon
[14] = system: MCF7 breast
[15] = system: HCT-116 colon
[16] = system: HCC-2998 colon
[17] = system: KM12 colon

Measured: growth

COc1ccc(/C=C2/CN(CCC#N)C/C(=C\c3ccc(OC)cc3)C2=O)cc1
inactive: [3] 59.7% | [4] 17.3% | [5] 13.4% | [8] 33.1% | [10] 39.4% | [14] 10.4%
active: [1] -17.2% | [2] 1.11% | [6] 7.88% | [7] -26% | [9] 7.02% | [11] 5.02% | [12] -30% | [13] -37.2% | [15] -68.2% | [16] -82.3%

COc1cccc(Cn2c(-c3nonc3N)nc3ccccc32)c1
active: [1] 4.9% | [5] 6.27% | [7] -54% | [8] 3.15% | [12] -73.9%
inactive: [2] 21.4% | [3] 37.5% | [4] 32.2% | [6] 28.1% | [9] 14.4% | [10] 55.1% | [11] 47.9% | [13] 14.4% | [14] 15.5% | [15] 18.3% | [16] 23.7%

C#Cc1ccc(-n2c(/C=C/c3ccc(C(F)(F)F)cc3)nc3ncccc3c2=O)cc1
active: [1] -9.89% | [4] -42.6% | [7] -8.86% | [12] 6.06% | [13] -12.3% | [15] 1.75%
inactive: [2] 17.2% | [3] 68.8% | [5] 54.1% | [6] 34% | [8] 72.4% | [9] 29.3% | [10] 35.4% | [11] 24.8% | [14] 14.9% | [16] 18.7%

CSc1nn(-c2ccccc2)c2ncnc(Oc3ccccc3)c12
inactive: [1] 84.5% | [2] 99% | [3] 96.2% | [4] 86.9% | [5] 104% | [6] 87.4% | [7] 91.2% | [8] 148% | [9] 96.6% | [10] 87.7% | [11] 94.5% | [12] 102% | [13] 104% | [14] 107% | [15] 85.4% | [16] 102%

N#CCCN1C/C(=C/c2ccccc2)C(=O)/C(=C/c2ccccc2)C1
active: [1] -14.4% | [2] 0.855% | [8] -9.54% | [9] 1.6% | [12] -30.9% | [13] -24.9% | [14] -12% | [15] -81.7% | [16] -81%
inactive: [3] 84.4% | [4] 40.5% | [5] 67.8% | [6] 55.8% | [7] 16% | [10] 68% | [11] 44.3%

COc1cc2nc(Nc3cccc(NC(C)=O)c3)nc(N)c2cc1OC
inactive: [1] 55.7% | [2] 99% | [3] 117% | [4] 107% | [5] 118% | [6] 26.8% | [7] 111% | [8] 95.7% | [9] 149% | [10] 90.1% | [11] 118% | [12] 123% | [13] 95.9% | [14] 99.5% | [15] 95.9% | [16] 113% | [17] 89.5%

C#Cc1ccc(-n2c(/C=C/c3cc(OC)cc(OC)c3)nc3ncccc3c2=O)cc1
inactive: [1] 25.1% | [2] 66.8% | [3] 129% | [4] 60.2% | [5] 68.1% | [6] 91.9% | [7] 76.4% | [8] 88% | [9] 77.1% | [10] 71.8% | [11] 65.2% | [12] 79.1% | [13] 105% | [14] 68.5% | [15] 74.8% | [16] 94.2%

O=C1NC(=O)c2ncccc21
inactive: [1] 99.3% | [2] 100% | [3] 107% | [4] 113% | [5] 101% | [6] 107% | [7] 113% | [8] 124% | [9] 106% | [10] 102% | [11] 91.1% | [12] 100% | [13] 120% | [14] 95.5% | [15] 102% | [16] 103% | [17] 107%

C#Cc1ccc(-n2c(/C=C/c3ccc4ccccc4c3)nc3ncccc3c2=O)cc1
active: [1] -8.86% | [4] -3.79%
inactive: [2] 38.5% | [3] 105% | [5] 68.9% | [6] 52.7% | [7] 17% | [8] 72.8% | [9] 42.5% | [10] 42.7% | [11] 52.4% | [12] 12.8% | [13] 19.2% | [14] 18.6% | [15] 21% | [16] 31.1%

COc1ccc(-c2nc(-c3nc4cc(Cl)c(Cl)cc4[nH]3)c3ccccn23)cc1
active: [4] -34.2% | [5] -25.1%
inactive: [1] 49.9% | [2] 31.6% | [3] 91.6% | [6] 75.9% | [7] 39% | [8] 12.9% | [9] 51.4% | [10] 66.5% | [11] 71.9% | [12] 65.2% | [13] 79.6% | [14] 69.6% | [15] 24.8% | [16] 76.4%

COc1ccc(Nc2ncnc3c2c(SC)nn3-c2ccccc2)cc1
inactive: [1] 85.3% | [2] 98% | [3] 96.7% | [4] 73.3% | [5] 109% | [6] 88.4% | [7] 99.1% | [8] 136% | [9] 91.9% | [10] 70.7% | [11] 96.5% | [12] 97.8% | [13] 103% | [14] 103% | [15] 89.2% | [16] 103%

N=C(N)c1ccc(-c2ccc(-c3cccs3)s2)cc1
active: [1] -30.9% | [2] -14% | [4] -19.8% | [12] -85.9% | [13] -66.2% | [14] -79.4% | [15] -67.1% | [16] -69.5%
inactive: [3] 67% | [5] 65.9% | [6] 94.9% | [7] 36.7% | [8] 104% | [9] 56.1% | [10] 55.1% | [11] 93.2%

COc1ccc(-c2ccc(-c3ccc(C(=N)N)cn3)o2)cc1
inactive: [1] 28.3% | [2] 76.3% | [3] 76.9% | [4] 61.4% | [5] 78.4% | [6] 75.2% | [7] 97.1% | [8] 94.1% | [9] 88.1% | [10] 69.1% | [11] 86.3% | [12] 26.4% | [13] 80.4% | [14] 47.3% | [15] 45.9% | [16] 29.1%

N=C(N)c1ccc(-c2ccc(-c3ccco3)o2)cc1
inactive: [1] 25.3% | [2] 76.2% | [3] 79% | [4] 62.9% | [5] 94.9% | [6] 69.7% | [7] 88.2% | [8] 83.4% | [9] 93.1% | [10] 58.7% | [11] 80.2% | [12] 55.4% | [13] 60.3% | [14] 42.8% | [15] 42.5%
active: [16] -28.3%

COc1cc2cc3c(nc2cc1OC)CCN3Cc1ccc(NC(=O)Nc2cc(C(F)(F)F)cc(C(F)(F)F)c2)cc1
inactive: [1] 54.2% | [2] 61.7% | [3] 92.6% | [4] 80.5% | [5] 95.2% | [6] 84.3% | [7] 51.6% | [8] 77.4% | [9] 60.5% | [10] 71.5% | [11] 106% | [12] 76.4% | [13] 88.3% | [14] 49.3% | [15] 66.7% | [16] 83.4% | [17] 68.6%

O=C1/C(=C\c2ccccc2)CN(C(=O)c2ccccc2)C/C1=C\c1ccccc1
active: [1] -27% | [7] -12.2% | [8] -14.8% | [11] 2.1% | [12] -49.6% | [13] -62.3% | [14] -36.9% | [15] -81.4% | [16] -77.9%
inactive: [2] 14.3% | [3] 70.5% | [4] 36.5% | [5] 50.1% | [6] 26.6% | [9] 21.9% | [10] 48.7%

O=C1/C(=C\c2ccc(Cl)cc2)CN(C(=O)c2ccccc2)C/C1=C\c1ccc(Cl)cc1
inactive: [3] 83.8% | [4] 36% | [5] 59.3% | [9] 28.3% | [10] 67.2% | [11] 19.8%
active: [1] -25% | [2] 4.04% | [6] 4.31% | [7] -8.04% | [8] 5.5% | [12] -18.1% | [13] -33.8% | [14] 2.9% | [15] -48.2% | [16] -71.8%

N=C(N)c1ccc(-c2ccc(-c3cccs3)o2)cc1
inactive: [2] 60% | [3] 70.3% | [4] 41.6% | [5] 79.4% | [6] 67.5% | [7] 71.7% | [8] 70.3% | [9] 71.5% | [10] 43.8% | [11] 85.2%
active: [1] -25.4% | [12] -49.3% | [13] -47.9% | [14] 3.09% | [15] 7.25% | [16] -66%
